PNC inhibitor: perinucleolar compartment assembly inhibition; PC3M PTB-GFP, PNC prevalence imaging, 16 h; active compounds read low; activity change (PNC), negative = inhibition, % at 10 µM; 3.1% of 140,000 active; AID 2417;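 active = readout at or below -70, meaning at least 70% loss of cells showing the perinucleolar compartment, a nuclear body marking cancer cells; inconclusive = readout between -30 and a set limit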;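 also: plate controls were DMSO wells for no effect and camptothecin positive control wells for full effect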
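Compounds are pinned in duplicate onto adhered PC3M cells stably expressing GFP-tagged PTB and incubated 16 h at 37 C. Cells are then fixed, nuclei stained with Hoechst, and PNC-positive cells counted.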
IMPase Li inh: membrane-permeable IMPase blocker, potentiated with lithium | CHO-M1 cells, IP1 TR-FRET (IP-One), carbachol + lithium | Potency, µM (doses to about 59.4 µM), for inactives: top-dose activity, negative = IMPase inhibition, actives largely listed as inhibitors | 0.35% of 210,000 active; active = well fitted curve in the direction sought with a large enough effect; inconclusive = small, poorly fitted or top-dose-only effect, or another doubt; inactive = no such curve, though single readings can be large; an effect the other way counts as inactive or inconclusive;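 also: IP1 builds up when IMPase is blocked and the TR-FRET signal falls; potency is read from the fitted curve at half-maximal effect; plate controls were basal vehicle for no effect and high inhibitor control for full effect; nearly all actives have a fitted effect of over 50% in size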
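Readout is a homogeneous TR-FRET IP1 immunoassay (Ex 320, Em 665 and 620), where raised cytosolic IP1 lowers signal. Cells were CHO-M1 treated 30 min at 37C with test compounds plus a little lithium; AC50 values came from Hill-equation fitting.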
12-hLO inh: blocks human 12-lipoxygenase activity. purified 12-hLO, xylenol orange hydroperoxide absorbance. P18054. 0.12% of 150,000 active. Potency, µM (highest dose often 57.1 µM), inactives show at the top dose activity change, negative = inhibition, usual class: inhibitors; active = well fitted curve in the direction sought with a large enough effect; inconclusive = small, poorly fitted or top-dose-only effect, or another doubt; inactive = no such curve, though single readings can be large; an effect the other way counts as inactive or inconclusive; also: potency is read from the fitted curve at half-maximal effect; nearly all actives have a fitted effect of over 55% in size
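Purified human 12hLO (150 nM), preincubated 15 min with compound, then 40 uM arachidonic acid for 30 min, room temperature, Hepes pH 7.0 with 0.01% Triton X-100. Hydroperoxide detected by ferrous iron/xylenol orange; 573/405 nm absorbance ratio gives reaction progress.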
IMPase inh: IMPase inhibition in cells | P97697 | CHO-M1 cells, IP1 accumulation, HTRF TR-FRET ratio | inhibition (IP1 accumulation), % at 46.1 µM | 120,000 tested, under 10 active | AID 901; active = well fitted curve in the direction sought with a large enough effect in the signal ratio, not every such curve was filed as active; inconclusive = small, poorly fitted or top-dose-only effect, or a change in a side signal; inactive = no such curve, though single readings can be large or run the other way; the % refers to the signal ratio;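 also: cells stimulated with carbachol in lithium chloride buffer; plate controls were DMSO basal wells for no effect and reference inhibitor wells for full effect; higher means more IMPase inhibition seen as more IP1 and lower FRET ratio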
Target sequence (P97697 whole entry, looked up): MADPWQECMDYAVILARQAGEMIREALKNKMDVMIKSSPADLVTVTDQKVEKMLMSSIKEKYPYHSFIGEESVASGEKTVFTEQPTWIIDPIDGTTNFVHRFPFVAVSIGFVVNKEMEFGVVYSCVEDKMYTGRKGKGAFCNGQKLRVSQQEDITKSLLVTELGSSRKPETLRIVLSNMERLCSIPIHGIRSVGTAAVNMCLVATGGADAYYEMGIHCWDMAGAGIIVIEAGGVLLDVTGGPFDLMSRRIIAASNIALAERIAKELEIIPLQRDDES
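Measured: the HTRF emission ratio (665/620 nm) plus the 620 nm donor channel, each fitted to the Hill equation to give AC50. Cells were CHO-M1 given compounds up to 46 uM and a 30 min carbachol stimulation at 37C.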
ALDH1A1 block: ALDH1A1 (human) enzyme inhibition. P00352. Purified ALDH1A1, NADH fluorescence, propionaldehyde substrate. Potency, µM (titrated, usually from 75.3 µM), without a hit: at the top dose activity, negative = inhibition, most hits filed as inhibitors. 7.3% of 220,000 active. AID 1030;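 also: potency is read from the fitted curve at half-maximal effect; plate controls were no enzyme wells and a reference inhibitor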
Target sequence (P00352 whole entry, looked up): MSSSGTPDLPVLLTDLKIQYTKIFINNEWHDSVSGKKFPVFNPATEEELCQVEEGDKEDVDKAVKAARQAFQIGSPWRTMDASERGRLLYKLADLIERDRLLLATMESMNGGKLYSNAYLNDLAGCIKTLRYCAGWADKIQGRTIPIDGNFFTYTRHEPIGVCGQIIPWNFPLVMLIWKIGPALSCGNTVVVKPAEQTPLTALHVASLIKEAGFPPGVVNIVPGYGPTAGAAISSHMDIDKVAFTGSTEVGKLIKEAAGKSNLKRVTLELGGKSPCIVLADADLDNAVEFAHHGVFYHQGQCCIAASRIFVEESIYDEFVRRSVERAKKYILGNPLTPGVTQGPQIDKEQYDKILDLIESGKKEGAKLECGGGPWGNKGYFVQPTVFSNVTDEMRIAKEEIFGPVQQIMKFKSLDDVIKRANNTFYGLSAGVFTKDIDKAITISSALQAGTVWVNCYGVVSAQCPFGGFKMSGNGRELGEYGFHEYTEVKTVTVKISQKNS
HPGD block: HPGD (human) dehydrogenase inhibition. P15428. purified HPGD, NADH fluorescence kinetic, PGE2 substrate. Potency, µM, for inactives: at the top dose activity change, negative = inhibition, hits mostly inhibitors. 4.3% of 150,000 active; also: potency is read from the fitted curve at half-maximal effect
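20 nM HPGD preincubated 15 min at room temperature with compound in 50 mM Tris-HCl pH 8, 0.01% Tween 20. Started with 1 mM NAD+ and 30 uM prostaglandin E2; NADH fluorescence (360/450 nm) read 5 times over 30-s intervals, last minus first.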
The depositor's hits bear a star; ? = inconclusive; / = no result given; [ ] = another dose, or the depositor's remark. Only some compounds are listed: those with a hit (about 11% of all), similar ones and a draw of the others. Unless noted, calls follow the shape of the dose curve; as a rule, active = well fitted inhibition curve with a large enough effect (not every such curve was filed as active); inconclusive = small, poorly fitted or top-dose-only effect, or another doubt; inactive = no such curve, though single readings can be large or run the other way. Unless noted, % is scaled to controls: 0 for no effect and ±100 for the full control effect.

SMILES	PNC inhibitor	IMPase Li inh	12-hLO inh	IMPase inh	ALDH1A1 block	HPGD block
COc1ccc(CNC(=S)Nc2ccc(OC)cc2)cc1	-1.6	3.4%	-2.3%	/	?	-16.6%
CCCCCCC(=O)N(O)C1CC(=O)N(c2ccc(C)cc2)C1=O (stereo not given)	-15.5	24.5%[38.3 µM]	-29.5%	-8.8	0.447µM*	7.94µM*
CC(C)(C)N(NC(=O)OCc1ccccc1)C(=O)c1ccccc1	-80.4*	-2.3%	-2.3%	/	1.5%	0.1%
CC(=O)CC(=O)[C@@]1(O)CC[C@@H]2[C@@H]3C=C(C)C4=CC(=O)CC[C@@H]4[C@H]3CC[C@]21C	/	10.3%	-6.5%[25.6 µM]	-5.3[20.6 µM]	2.6%[20.9 µM]	-6.7%
Nc1ccccc1N=Cc1ccc(-c2cccc(Cl)c2)o1	/	19.4%	/	/	?	/
O=C(CSC(=S)N1CCCCC1)c1ccccc1	/	13.3%	/	/	31.6µM*	/
CC(C)(C)NC(=O)[C@@H]1CC[C@@H]2[C@@H]3CC[C@@H]4NC(=O)C=C[C@@]4(C)[C@H]3CC[C@]21C	/	-1.1%	-1.4%[25.6 µM]	-6.0[20.6 µM]	-14.9%[20.9 µM]	-5.5%
O=C(COC(=O)C1(c2ccccc2F)CCCC1)Nc1ncc(C(F)(F)F)cc1Cl	-109.0*	1.8%	-4.4%	/	?	-8.5%
Fc1ccc(-c2c[nH]c(=S)n2Cc2ccccc2)cc1	/	12.0%	/	/	0.355µM*	/
CN1CCN([C@@H]2Cc3ccccc3Sc3ccc(Cl)cc32)CC1	/	/	12.7%	16.2	/	/
CCN(CC)S(=O)(=O)c1ccc(N2CCOCC2)c(NC(=O)Cc2ccccc2)c1	75.4	11.3%	5.2%	-4.4	12.6µM*	-9.4%
c1ccc(Cc2nnc3sc(C4COc5ccccc5O4)nn23)cc1 (stereo not given)	?	18.0%	-4.7%	1.8	25.1µM*	14.1µM*
CS(=O)c1ccccc1COC(=O)Nc1ccc(Cl)cc1 (stereo not given)	-80.5*	37.3%[38.3 µM]	-9.6%	4.4[1.84 µM]	?	-22.2%
O=C(O)CSc1c(-c2ccccc2)c2cc(Cl)ccc2[nH]c1=O	55.7	-15.2%	-1.7%	-4.7	0.1%	-1.6%
COCC(=O)NC1CCN(CC(=O)Nc2ccccc2[N+](=O)[O-])CC1	/	12.1%	/	/	-12.8%	/
Cc1[nH]c2ccccc2c1C(=O)CN1C(=O)C(=O)N(C2CCCC2)C1=O	/	1.8%	/	/	2.4%	/
CCC(=O)NC(c1cccs1)c1ccc2cccnc2c1O (stereo not given)	/	19.8%	/	/	-11.3%	/
Cc1ccc(-c2nnc(N3CCN(C(=O)CN4CCOCC4)CC3)c3ccccc23)cc1	?	24.5%[38.3 µM]	-1.7%	4.5	17.8µM*	-10.5%
COc1ccc(NC(=O)CN2CCN(S(=O)(=O)c3ccc(Cl)cc3)CC2)cc1Cl	8.2	2.9%[38.3 µM]	-19.9%	-0.2	3.6%	-17.3%
Cc1ccc2occ(C(c3nnnn3C3CCCC3)N3CCN(C(=O)c4ccco4)CC3)c(=O)c2c1 (stereo not given)	22.4	-0.4%[38.3 µM]	-7.8%	8.6	1.12µM*	-5.0%
Cc1nc(-c2ccc(C(=O)Nc3ccc(F)cc3)cc2)cs1	/	-6.4%	/	/	5.7%	/
O=C(CC(c1ccccc1)c1ccccc1)NCCO	-0.9	23.3%[38.3 µM]	-2.2%	0.6	2.5%	-9.6%
O=C(O)C1Nc2c(O)cc(Cl)c([N+](=O)[O-])c2C2C=CCC12 (stereo not given)	/	20.9%	/	/	12.6µM*	/
O=C(COc1ccccc1)NC(=S)Nc1cccc(NC(=O)c2ccccc2Cl)c1	29.6	/	1.0%	4.5	10µM*	/
FC(F)(F)c1ccccc1-c1cncnc1NCc1cccs1	/	4.1%	/	/	?	/
SMILES	PNC inhibitor	IMPase Li inh	12-hLO inh	IMPase inh	ALDH1A1 block	HPGD block
O=C(CSc1nc(-c2cccc(F)c2)[nH]c1-c1ccccc1)Nc1ccc2c(c1)OCCO2	/	/	/	14.9	/	/
O=C(Nc1ccc2c(c1)C(=O)N(CC1CCCO1)C2=O)c1ccc(Cl)c(Cl)c1 (stereo not given)	?	49.3%[38.3 µM]	4.1%	12.5	?	?
CCCc1nc(SCC(=O)Nc2cc(C)on2)c2ccccc2n1	17.5	?	-4.5%	-20.4	-6.7%	-20.5%
c1csc(-c2noc(CN3CCc4sccc4C3)n2)c1	/	19.3%	/	/	20µM*	/
CCCNc1nc(C)nc2c1cnn2CCc1ccccc1	19.3	-5.2%[38.3 µM]	-9.6%	2.2	17.8µM*	-7.6%
O=C(Oc1ccccc1-c1csnn1)c1cccs1	/	0.4%	/	/	17.8µM*	/
CCC(CC)C(=O)c1c[nH]c(C(=O)O)c1	/	-4.8%	/	/	8.0%	/
C=CCn1c(O)c(N=NC(=O)OC(C)(C)C)c2ccccc21	-100.0*	-0.9%	-1.0%	-0.1	?	?
CC1(C)CC(=O)C2=C(C1)OC(N)=C(C#N)C2c1ccoc1 (stereo not given)	/	18.6%	/	/	?	/
Oc1ccc(/C=N/N(Cc2ccccc2)c2ccccc2)c(O)c1O	/	6.3%	/	/	10µM*	/
CC(C)(C)c1ccccc1NC(=O)CSc1nc(-c2cccs2)cc(C(F)(F)F)n1	/	/	/	-10.2	/	/
O=C(Nc1nc(-c2cccs2)c(C(=O)C(F)(F)F)s1)c1ccco1	/	10µM*	/	/	3.2%	/
CC(=O)O[C@@H]1CC(C)=C2[C@H]1[C@H](C)CC[C@H]2/C=C(\C)C(=O)O	/	15.4%	1.1%	/	-4.8%	-5.5%
O=c1c(-c2cccs2)nc2cncnc2n1Cc1ccccc1	/	0.9%	/	/	?	/
COc1cc(NC(=O)c2ccc3c(SCC(=O)O)c4c(nc3c2)CCCC4)cc(OC)c1OC	/	-9.3%	/	/	10µM*	/
CC(=O)N1CCC[C@H]1C(=O)O	/	1.6%	/	/	-3.7%	/
CC(=O)Nc1ccc(S(=O)(=O)Oc2cccc(/C=N/N=C3/NC(=O)C(CC(=O)O)S3)c2)cc1 (stereo not given)	/	-5.1%	/	/	7.51µM*	/
O=C(O)C/C=C\CC(=O)O	/	-0.7%	2.5%[11.4 µM]	/	19.5%[13.5 µM]	-14.2%
Cc1cc2c(=O)n(Cc3ccco3)c(SCC(=O)NCc3ccco3)nc2s1	-2.4	20.1%[38.3 µM]	-5.6%	-5.0	7.94µM*	-17.5%
Cc1ccc(S(=O)(=O)N(C)C)cc1NC(=O)COC(=O)c1ccc2c(c1)OCCO2	/	2.3%	/	/	-5.7%	/
COc1ccccc1-n1cnnc1SCC(=O)Nc1cccc(S(=O)(=O)N2CCCCC2)c1	?	14.0%	-4.7%	/	0.631µM*	-12.2%
COc1ccc(-n2c(=O)c(C)nc3cncnc32)cc1	/	3.4%	-5.0%	/	25.1µM*	-29.6%
COCc1cc(S(=O)c2ccc(Cl)cc2)nc(C)n1 (stereo not given)	/	-4.6%	/	/	17.8µM*	/
COc1ccc(CCNC(=O)c2cccc(Nc3nc4ccccc4nc3-n3nc(C)cc3C)c2)cc1OC	/	/	/	-9.0	/	/
